# Unmarked numbers belong to inactive results. Records with an inconclusive call do not appear. A call without a number means that no potency is given here. The source made the active and inactive calls. Unless noted, calls come from the whole dose curve; as a rule, active = well fitted curve in the direction sought with a large enough effect; inconclusive = small, poorly fitted or top-dose-only effect, or another doubt; inactive = no such curve, though single readings can be large; an effect the other way counts as inactive or inconclusive.
# Legend:
# [1] = molecular target: Cytochrome P450 1A2 (Homo sapiens) (UniProt P05177); assay: p450-cyp1a2 (AID 410; calls by dose curve; note: potency is the fitted concentration of half-maximal effect)
# Sequence of Cytochrome P450 1A2 (Homo sapiens) (P05177 whole entry, looked up): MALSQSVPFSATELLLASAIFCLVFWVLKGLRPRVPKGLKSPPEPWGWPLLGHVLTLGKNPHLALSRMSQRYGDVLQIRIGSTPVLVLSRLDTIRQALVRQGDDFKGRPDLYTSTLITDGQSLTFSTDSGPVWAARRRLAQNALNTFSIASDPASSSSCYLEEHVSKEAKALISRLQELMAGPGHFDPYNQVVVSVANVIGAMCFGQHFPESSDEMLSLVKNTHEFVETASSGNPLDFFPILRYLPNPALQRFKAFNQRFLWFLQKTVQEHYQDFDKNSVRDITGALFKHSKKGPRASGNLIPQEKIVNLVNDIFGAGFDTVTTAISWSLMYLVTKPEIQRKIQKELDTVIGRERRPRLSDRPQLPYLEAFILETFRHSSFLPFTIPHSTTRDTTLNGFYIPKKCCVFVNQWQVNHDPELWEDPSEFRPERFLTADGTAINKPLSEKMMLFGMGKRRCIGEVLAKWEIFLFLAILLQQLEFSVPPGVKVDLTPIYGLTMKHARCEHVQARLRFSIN
# Method in brief: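 Human CYP1A2 (20nM) demethylated Luciferin-ME at its Km (100uM) in 100mM KPO4. After 10 min compound preincubation, NADPH regeneration ran the reaction 60 min at room temperature. Luciferin was read by luminescence, normalized to 57 uM furafylline.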
# [2] = molecular target: Glucocorticoid receptor (Homo sapiens) (UniProt P04150); assay: GR-EFC Redistribution (AID 451; calls by dose curve; note: potency is the fitted concentration of half-maximal effect); conditions: CHO-K1 GR-EFC translocation, beta-gal luminescence, 2 h
# Sequence of Glucocorticoid receptor (Homo sapiens) (P04150 whole entry, looked up, the tested form may be a part): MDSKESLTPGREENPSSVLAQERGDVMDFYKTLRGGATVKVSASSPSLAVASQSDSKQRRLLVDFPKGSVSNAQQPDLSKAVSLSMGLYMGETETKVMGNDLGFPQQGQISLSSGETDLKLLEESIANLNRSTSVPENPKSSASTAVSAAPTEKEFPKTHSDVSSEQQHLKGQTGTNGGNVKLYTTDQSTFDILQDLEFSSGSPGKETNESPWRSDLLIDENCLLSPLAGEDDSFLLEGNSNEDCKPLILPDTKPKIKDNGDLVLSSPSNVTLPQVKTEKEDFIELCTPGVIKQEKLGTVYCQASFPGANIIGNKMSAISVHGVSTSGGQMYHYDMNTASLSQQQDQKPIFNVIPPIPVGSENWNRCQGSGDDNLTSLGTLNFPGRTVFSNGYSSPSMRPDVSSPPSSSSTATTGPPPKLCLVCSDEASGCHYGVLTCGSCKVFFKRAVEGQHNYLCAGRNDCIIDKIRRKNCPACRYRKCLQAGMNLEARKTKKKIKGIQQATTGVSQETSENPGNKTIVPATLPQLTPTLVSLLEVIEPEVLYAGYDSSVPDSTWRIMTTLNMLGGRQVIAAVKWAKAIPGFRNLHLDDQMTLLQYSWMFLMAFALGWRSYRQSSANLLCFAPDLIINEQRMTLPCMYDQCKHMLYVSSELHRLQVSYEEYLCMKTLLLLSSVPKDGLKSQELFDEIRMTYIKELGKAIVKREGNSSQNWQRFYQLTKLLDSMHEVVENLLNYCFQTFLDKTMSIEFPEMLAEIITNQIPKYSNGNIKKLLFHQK
# Method in brief: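 CHO-K1 cells expressing nuclear EA and GR-ED fragments of b-gal; compounds titrated up to 46 uM final, 2 h at 37 C. GR nuclear translocation read as complemented b-gal luminescence after 1 h RT detection.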
# [3] = molecular target: 3',5'-cyclic-AMP phosphodiesterase 4B (Homo sapiens) (UniProt Q07343); assay: qHTS Assay for Inhibitors of PDE-IV (AID 607; active = well fitted activation curve with a large enough effect in the main read-out, with a control signal flat, not every such curve was filed as active)
# Sequence of 3',5'-cyclic-AMP phosphodiesterase 4B (Homo sapiens) (Q07343 whole entry, looked up): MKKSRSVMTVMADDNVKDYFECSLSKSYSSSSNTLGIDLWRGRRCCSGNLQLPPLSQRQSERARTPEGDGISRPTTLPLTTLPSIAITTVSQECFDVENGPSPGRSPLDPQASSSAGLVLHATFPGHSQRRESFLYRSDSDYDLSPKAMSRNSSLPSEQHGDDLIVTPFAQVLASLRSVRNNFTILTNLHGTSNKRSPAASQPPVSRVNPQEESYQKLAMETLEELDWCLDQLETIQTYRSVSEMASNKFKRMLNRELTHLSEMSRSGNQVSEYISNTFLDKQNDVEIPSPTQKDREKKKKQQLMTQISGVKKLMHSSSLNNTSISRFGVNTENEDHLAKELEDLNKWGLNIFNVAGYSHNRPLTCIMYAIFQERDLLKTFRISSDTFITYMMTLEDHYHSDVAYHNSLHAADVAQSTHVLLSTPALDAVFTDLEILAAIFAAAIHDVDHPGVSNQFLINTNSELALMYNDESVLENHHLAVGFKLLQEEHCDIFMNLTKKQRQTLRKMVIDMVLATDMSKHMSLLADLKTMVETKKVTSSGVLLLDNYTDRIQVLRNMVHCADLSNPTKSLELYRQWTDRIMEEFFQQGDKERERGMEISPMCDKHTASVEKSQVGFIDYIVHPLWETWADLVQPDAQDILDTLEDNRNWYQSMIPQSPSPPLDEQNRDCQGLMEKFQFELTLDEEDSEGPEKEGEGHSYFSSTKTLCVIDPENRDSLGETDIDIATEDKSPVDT
# Method in brief: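 HEK293 ACTOne cells with CNG channel (1000/well), endogenous PDE4; membrane potential dye, compounds up to 22.9 uM final. Fluorescence Ex 535/Em 590; RO 20-1724 (100 uM final) as reference.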
# [4] = molecular target: Cytochrome P450 2D6 (Homo sapiens) (UniProt P10635); assay: qHTS Assay for Inhibitors and Substrates of Cytochrome P450 2D6 (AID 891); note: nearly all actives have a fitted effect of over 60% in size; note: potency is the fitted concentration of half-maximal effect
# Sequence of Cytochrome P450 2D6 (Homo sapiens) (P10635 whole entry, looked up): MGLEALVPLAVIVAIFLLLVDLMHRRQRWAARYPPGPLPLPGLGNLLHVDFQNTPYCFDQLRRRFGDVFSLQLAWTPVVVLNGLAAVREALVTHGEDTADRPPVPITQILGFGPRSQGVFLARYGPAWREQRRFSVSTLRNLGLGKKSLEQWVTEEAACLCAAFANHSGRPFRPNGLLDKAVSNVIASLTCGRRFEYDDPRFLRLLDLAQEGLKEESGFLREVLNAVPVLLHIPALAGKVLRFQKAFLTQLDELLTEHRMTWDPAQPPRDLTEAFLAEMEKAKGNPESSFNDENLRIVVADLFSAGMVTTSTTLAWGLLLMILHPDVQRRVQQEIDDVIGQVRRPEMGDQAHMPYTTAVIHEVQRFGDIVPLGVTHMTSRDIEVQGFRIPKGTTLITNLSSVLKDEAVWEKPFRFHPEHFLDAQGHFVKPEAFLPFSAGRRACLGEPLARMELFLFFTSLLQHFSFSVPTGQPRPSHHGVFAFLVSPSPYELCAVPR
# Method in brief: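 Human CYP2D6 (5 nM) with 30 uM Luciferin-ME EGE (at Km) in 100 mM KPO4, compound preincubated 10 min, then NADPH regeneration system for 60 min at room temperature. Luciferin read by luminescence; normalized to 1.43 uM quinidine.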
# [5] = molecular target: Cytochrome P450 2C9 (Homo sapiens) (UniProt P11712); assay: qHTS Assay for Inhibitors and Substrates of Cytochrome P450 2C9 (AID 883); note: nearly all actives have a fitted effect of over 60% in size; note: potency is the fitted concentration of half-maximal effect
# Sequence of Cytochrome P450 2C9 (Homo sapiens) (P11712 whole entry, looked up): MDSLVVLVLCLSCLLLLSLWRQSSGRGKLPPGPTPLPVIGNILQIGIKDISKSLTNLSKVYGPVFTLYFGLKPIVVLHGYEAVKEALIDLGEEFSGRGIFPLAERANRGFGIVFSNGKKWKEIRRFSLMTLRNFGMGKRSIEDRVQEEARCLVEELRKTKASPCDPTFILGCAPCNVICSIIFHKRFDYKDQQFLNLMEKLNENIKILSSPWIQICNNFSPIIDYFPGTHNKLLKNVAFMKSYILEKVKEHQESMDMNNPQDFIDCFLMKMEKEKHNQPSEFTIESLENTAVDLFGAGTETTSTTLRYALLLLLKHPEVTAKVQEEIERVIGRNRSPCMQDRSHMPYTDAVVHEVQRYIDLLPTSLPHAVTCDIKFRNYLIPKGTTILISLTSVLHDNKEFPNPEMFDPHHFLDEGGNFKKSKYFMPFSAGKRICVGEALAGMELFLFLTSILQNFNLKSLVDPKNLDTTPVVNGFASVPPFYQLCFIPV
# Method in brief: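 Signal: luciferase luminescence reporting luciferin produced by CYP2C9. Conditions: 10nM enzyme, Luciferin-H 100uM at KM, 25mM KPO4, 37C, 60 min NADPH-driven reaction. Reference: 57uM sulphaphenazole as 100% inhibition.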
# [6] = molecular target: Cytochrome P450 2C19 (Homo sapiens) (UniProt P33261); assay: qHTS Assay for Inhibitors and Substrates of Cytochrome P450 2C19 (AID 899); note: nearly all actives have a fitted effect of over 60% in size; note: potency is the fitted concentration of half-maximal effect
# Sequence of Cytochrome P450 2C19 (Homo sapiens) (P33261 whole entry, looked up): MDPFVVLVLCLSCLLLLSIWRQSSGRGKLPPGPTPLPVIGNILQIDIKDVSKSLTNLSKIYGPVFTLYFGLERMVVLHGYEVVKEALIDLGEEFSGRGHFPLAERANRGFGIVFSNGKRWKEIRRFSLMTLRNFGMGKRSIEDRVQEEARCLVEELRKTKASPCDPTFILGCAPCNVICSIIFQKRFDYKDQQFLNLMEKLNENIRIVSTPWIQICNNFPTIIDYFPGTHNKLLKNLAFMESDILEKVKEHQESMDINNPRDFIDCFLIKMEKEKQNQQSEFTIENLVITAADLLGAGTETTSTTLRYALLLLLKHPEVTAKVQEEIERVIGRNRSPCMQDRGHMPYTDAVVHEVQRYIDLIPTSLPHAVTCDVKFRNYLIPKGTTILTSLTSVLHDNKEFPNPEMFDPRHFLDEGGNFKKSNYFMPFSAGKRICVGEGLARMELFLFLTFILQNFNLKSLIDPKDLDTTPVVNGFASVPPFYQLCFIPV
# Method in brief: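 Signal comes from luciferase acting on luciferin released by CYP2C19-mediated hydroxylation of Luciferin-H EGE, 10uM (KM). Assay mix: 5nM enzyme, 50mM KPO4; 60 min at 37C with NADPH regeneration. Data normalized against 57uM ketoconazole.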
# [7] = molecular target: Mitogen-activated protein kinase 10 (Mus musculus) (UniProt Q61831); assay: JNK3 AlphaScreen Assay (AID 530; active = well fitted curve in either direction with a large enough effect, not every such curve was filed as active;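 note: kinase came from lysate of stimulated human HepG2 cells; signal reports phosphorylation of biotinylated GST-cJun 1-79 at Ser73 with 10 µM ATP; series mostly up to about 57 µM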)
# Method in brief: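 qHTS format: compounds tested as titrations against IL-1beta/TNF-alpha-activated HepG2 lysate JNK3 with biotin-GST-cJun substrate and 10 uM ATP at room temperature. Loss of anti-phospho-cJun AlphaScreen signal indicates inhibition.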
# [8] = molecular target: Cytochrome P450 3A4 (Homo sapiens) (UniProt P08684); assay: qHTS Assay for Inhibitors and Substrates of Cytochrome P450 3A4 (AID 884); note: potency is the fitted concentration of half-maximal effect; nearly all actives have a fitted effect of over 50% in size
# Sequence of Cytochrome P450 3A4 (Homo sapiens) (P08684 whole entry, looked up): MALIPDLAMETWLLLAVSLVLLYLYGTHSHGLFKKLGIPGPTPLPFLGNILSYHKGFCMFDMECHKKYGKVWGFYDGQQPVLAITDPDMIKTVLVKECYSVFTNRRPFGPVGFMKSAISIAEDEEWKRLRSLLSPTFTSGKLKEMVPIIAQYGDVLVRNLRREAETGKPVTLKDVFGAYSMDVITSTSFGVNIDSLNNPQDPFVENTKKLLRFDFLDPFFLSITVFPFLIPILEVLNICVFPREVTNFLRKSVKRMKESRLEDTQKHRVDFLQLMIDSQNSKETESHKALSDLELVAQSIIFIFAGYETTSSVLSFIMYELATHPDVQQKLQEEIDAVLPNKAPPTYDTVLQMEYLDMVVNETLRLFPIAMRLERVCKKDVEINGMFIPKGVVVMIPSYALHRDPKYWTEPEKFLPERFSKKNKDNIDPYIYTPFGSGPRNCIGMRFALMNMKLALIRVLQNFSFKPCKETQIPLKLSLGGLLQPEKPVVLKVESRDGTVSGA
# Method in brief: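 20 nM human CYP3A4 with 25 uM Luciferin-PPXE (at KM) in 200 mM KPO4, preincubated 10 min with compound; NADPH regeneration started a 60 min RT reaction. Luciferin detected by luminescence, normalized to 57 uM ketoconazole as full inhibition.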
# [9] = molecular target: Cytochrome P450 3A4 (Homo sapiens) (UniProt P08684); assay: qHTS Assay for Activators of Cytochrome P450 3A4 (AID 885); note: nearly all actives have a fitted effect of over 65% in size
# Method in brief: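 Human CYP3A4 (20 nM) with Luciferin-PPXE at 25 uM (its KM) in 200 mM KPO4; 10 min compound preincubation, then NADPH regeneration and 60 min reaction at RT. Luciferin read by luminescence; normalized to 57 uM ketoconazole full inhibition.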
Structure (SMILES),Potency [1],Potency [2] [µM],Potency [3],Potency [4],Potency [5],Potency [6],Potency [7],Potency [8],Potency [9]
CC(C)[C@@H](CC(=O)N[C@@H]1CCNC[C@H]1C(=O)N[C@H](CC(=O)N[C@@H](CCC(=O)O)CC(=O)O)Cc1ccccc1)NC(=O)C[C@H](CO)NC(=O)[C@@H]1CNCC[C@H]1N,inactive,> 46,inactive,inactive,,,,,
CC(C)[C@@H](CC(=O)N[C@@H]1CCCC[C@H]1C(=O)N[C@H](CC(=O)N[C@@H](CCC(=O)O)CC(=O)O)Cc1c[nH]c2ccccc12)NC(=O)C[C@H](Cc1ccccc1)NC(=O)[C@@H]1CCCC[C@H]1N,inactive,> 46,inactive,inactive,inactive,inactive,,,
NCCC[C@@H](CC(=O)N[C@@H]1CCCC[C@H]1C(=O)N[C@H](CC(=O)N[C@@H](CCC(=O)O)CC(=O)O)Cc1c[nH]c2ccccc12)NC(=O)C[C@H](CO)NC(=O)[C@@H]1CNCC[C@H]1N,inactive,> 46,inactive,,,inactive,,,
NCCC[C@@H](CC(=O)N[C@@H]1CCNC[C@H]1C(=O)N[C@H](CC(=O)N[C@@H](CCC(=O)O)CC(=O)O)Cc1c[nH]c2ccccc12)NC(=O)C[C@H](Cc1ccccc1)NC(=O)[C@@H]1CNCC[C@H]1N,31.6 µM (active),> 46,inactive,inactive,inactive,inactive,,,
CC(C)[C@@H](CC(=O)N[C@@H]1CCCC[C@H]1C(=O)N[C@H](CC(=O)N[C@@H](CCC(=O)O)CC(=O)O)Cc1ccccc1)NC(=O)C[C@H](CO)NC(=O)[C@@H]1CNCC[C@H]1N,inactive,> 46,inactive,inactive,,inactive,,,
COC(=O)[C@@]1(Cc2ccc(OC)cc2)[C@H]2c3cc(C(=O)N(C)C)n(CCN4CNCC4=O)c3C[C@H]2CN1C(=O)c1ccccc1,20 µM (active),,,,,,inactive,,
CC(C)C[C@@H](CC(=O)N[C@@H](CCCN)CC(=O)N[C@@H]1CCCC[C@H]1C(=O)N[C@H](CC(=O)N[C@@H](CCC(=O)O)CC(=O)O)Cc1ccccc1)NC(=O)[C@@H]1CNCC[C@H]1N,25.1 µM (active),> 46,inactive,inactive,inactive,inactive,,,
COc1cc(/C=C\C(=O)CC(=O)/C=C\c2ccc(O)c(OC)c2)ccc1O,15.8 µM (active),> 46,,15.8 µM (active),,2.51 µM (active),inactive,,
CC(C)C[C@@H](CC(=O)N[C@@H](CCC(=O)O)CC(=O)O)NC(=O)[C@@H]1CNCC[C@H]1NC(=O)C[C@@H](NC(=O)C[C@H](Cc1c[nH]c2ccccc12)NC(=O)[C@@H]1CNCC[C@H]1N)C(C)C,inactive,> 46,,inactive,inactive,inactive,,,
CC(C)C[C@@H](CC(=O)N[C@@H](CCCN)CC(=O)N[C@@H]1CCCC[C@H]1C(=O)N[C@H](CC(=O)N[C@@H](CCC(=O)O)CC(=O)O)CC(C)C)NC(=O)[C@@H]1CCCC[C@H]1N,inactive,> 46,inactive,inactive,inactive,,,,
CC(C)[C@@H](CC(=O)N[C@@H]1CCNC[C@H]1C(=O)N[C@H](CC(=O)N[C@@H](CCC(=O)O)CC(=O)O)Cc1c[nH]c2ccccc12)NC(=O)C[C@H](Cc1c[nH]c2ccccc12)NC(=O)[C@@H]1CNCC[C@H]1N,inactive,> 46,inactive,inactive,inactive,inactive,,,
CCC/C=C(\CCC)C(NC(=O)Oc1ccc(F)cc1)c1ccc(C(=O)OC)cc1 (stereo not drawn),inactive,,,,,,inactive,,
CC(C)C[C@@H](CC(=O)N[C@H](CC(=O)N[C@@H]1CCNC[C@H]1C(=O)N[C@H](CC(=O)N[C@@H](CCC(=O)O)CC(=O)O)Cc1c[nH]c2ccccc12)C(C)C)NC(=O)[C@@H]1CNCC[C@H]1N,inactive,> 46,inactive,inactive,inactive,inactive,,,
NCCC[C@@H](CC(=O)N[C@@H]1CCNC[C@H]1C(=O)N[C@H](CC(=O)N[C@@H](CCC(=O)O)CC(=O)O)Cc1c[nH]c2ccccc12)NC(=O)C[C@H](Cc1c[nH]c2ccccc12)NC(=O)[C@@H]1CNCC[C@H]1N,inactive,> 46,inactive,,,inactive,,,
COC(=O)[C@@]1(Cc2ccc(F)cc2)[C@H]2c3cc(C(=O)N(C)C)n(Cc4cc(F)c(F)c(F)c4)c3C[C@H]2CN1C(=O)c1ccccc1,inactive,,inactive,,,,inactive,,
COC(=O)[C@@]1(Cc2ccccc2)[C@H]2c3cc(C(=O)N(C)C)n(CCN4CNCC4=O)c3C[C@H]2CN1C(=O)c1ccccc1,5.01 µM (active),,inactive,,,,inactive,,

Structure (SMILES),Potency [1],Potency [2] [µM],Potency [3],Potency [4],Potency [5],Potency [6],Potency [7],Potency [8],Potency [9]
C[C@@H](C(=O)Nc1ccc2ccccc2c1)[C@H]1C[C@]1(C)[C@H](NC(=O)OCc1ccccc1)c1ccccc1,3.98 µM (active),,inactive,,1.58 µM (active),,inactive,2.51 µM (active),inactive
COCCn1c(C(=O)N2CCCC2)cc2c1C[C@H]1CN(C(=O)c3ccccc3)[C@@](Cc3ccc(F)cc3)(C(=O)OC)[C@@H]21,31.6 µM (active),,inactive,,,,inactive,,
COC(=O)[C@@]1(Cc2ccc(F)cc2)[C@H]2c3cc(C(=O)N4CCCC4)n(Cc4ccccc4)c3C[C@H]2CN1C(=O)c1ccccc1,20 µM (active),,inactive,,3.98 µM (active),,inactive,,inactive
COC(=O)[C@@]1(Cc2ccccc2)[C@H]2c3cc(C(=O)N4CCCC4)n(Cc4ccsc4Br)c3C[C@H]2CN1C(=O)c1ccccc1,inactive,,inactive,,2 µM (active),2.51 µM (active),inactive,3.98 µM (active),inactive
C[C@@H](C(=O)NCCc1c[nH]c2ccccc12)[C@H]1C[C@]1(C)[C@H](NC(=O)OCc1ccccc1)c1ccccc1,15.8 µM (active),,inactive,2 µM (active),0.631 µM (active),2.51 µM (active),inactive,1.58 µM (active),inactive
COC(=O)[C@@]1(Cc2ccccc2)[C@H]2c3cc(C(=O)N4CCCC4)n(Cc4ccc(OC)c(OC)c4)c3C[C@H]2CN1C(=O)c1ccccc1,inactive,,inactive,,1.26 µM (active),,inactive,1.26 µM (active),inactive
COC(=O)[C@@]1(Cc2ccc(F)cc2)[C@H]2c3cc(C(=O)N4CCCC4)n(CCCNc4ncc(C(F)(F)F)cc4Cl)c3C[C@H]2CN1C(=O)c1ccccc1,inactive,,inactive,,3.16 µM (active),,inactive,2.51 µM (active),inactive
O=C(NCCc1c[nH]c2ccccc12)[C@@H]1C[C@H]1[C@@H](NP(=O)(c1ccccc1)c1ccccc1)c1ccccc1,15.8 µM (active),,inactive,,0.251 µM (active),6.31 µM (active),inactive,1.26 µM (active),inactive
COC(=O)[C@@]1(Cc2ccc(OC)cc2)[C@H]2c3cc(C(=O)N4CCCC4)n(CCc4c[nH]c5ccc(OC)cc45)c3C[C@H]2CN1C(=O)c1ccccc1,10 µM (active),,inactive,,,,inactive,,
COC(=O)[C@@]1(Cc2ccc(F)cc2)[C@H]2c3cc(C(=O)N4CCCC4)n(Cc4cccc5ccccc45)c3C[C@H]2CN1C(=O)c1ccccc1,15.8 µM (active),,inactive,,1.58 µM (active),,inactive,2 µM (active),inactive
COC(=O)[C@@]1(Cc2ccc(OC)cc2)[C@H]2c3cc(C(=O)N4CCCC4)n(Cc4cc(F)cc5c4OCOC5)c3C[C@H]2CN1C(=O)c1ccccc1,inactive,,inactive,,6.31 µM (active),7.94 µM (active),inactive,2.51 µM (active),inactive
CCC#CCOCC(=S)Nc1ccccc1,15.8 µM (active),,inactive,,,,inactive,,
CC(=O)N1CC2(CC2)CC1c1ccccc1 (stereo not drawn),inactive,,inactive,,,,inactive,,
CC(=O)N[C@@H](c1ccccc1)[C@]1(C)C[C@H]1[C@@H](C)C(=O)Nc1ccc2ccccc2c1,12.6 µM (active),,inactive,,6.31 µM (active),0.398 µM (active),inactive,7.94 µM (active),inactive
CCc1c2c(nc3cccc(OC)c13)OC(CC)C2 (stereo not drawn),2 µM (active),,inactive,,,,inactive,,
COC(=O)[C@@]1(Cc2ccc(OC)cc2)[C@H]2c3cc(C(=O)N(C)C)[nH]c3C[C@H]2CN1C(=O)c1ccccc1,20 µM (active),,inactive,,3.98 µM (active),,inactive,1.58 µM (active),inactive

# From PubChem BioAssay (NCATS)
